Screens (PubChem)
Many of the other results were omitted from the sample, so hits are more common in it than they were.
MgrA-DNA mod: modulators of Staphylococcus aureus MgrA DNA binding. fluorescence polarization. inhibition, % (concentration not given with the values). actives 0.13% (n = 84,000). AID 602314; in the data active means inhibition above about 30%, passing the limit was not always enough;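 further: higher means less MgrA bound to DNA so lower polarization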
Large screens that a line does not name were inactive.

Cc1ccc(S(=O)(=O)N=S(C)(C)=O)cc1	none
Cc1ccc(S(=O)(=O)/C(C#N)=C/c2ccccc2)cc1	none
Cc1cccc(N/C(=N\S(=O)(=O)c2ccc(Cl)cc2)Nc2nc(C)cc(C)n2)c1	none
O=C(Nc1ccc(N2CCCCC2)cc1)c1ccncc1	none
NC(CO)C(=O)NNCc1ccc(O)c(O)c1O (stereo not drawn)	none
CC(C)c1ccc(C2(C#N)C(=O)Nc3ccccc32)cc1 (stereo not drawn)	none
CCN1CC=C2C(C1)C(c1ccc(Cl)s1)C(C#N)=C(N)C2(C#N)C#N (stereo not drawn)	MgrA-DNA mod 42
CC(C)c1cc2cc(/C=C/C(=O)O)c(O)cc2o1	MgrA-DNA mod 60
Cc1cccc(C)c1NC(=S)NCc1ccco1	none
O=C1/C(=C/c2ccco2)SC(=S)N1CCc1ccccc1	none
CC(=O)Nc1nnc(C(C)C)s1	none
O=C(Oc1ccc(N2C(=O)C3C4C=CC(C4)C3C2=O)cc1)c1ccc([N+](=O)[O-])cc1 (stereo not drawn)	none
O=C(NCCSCc1ccco1)Nc1cc(Cl)cc(Cl)c1	none
Cc1cc(C)c(C#N)c(SC2CCc3ccccc3C2=O)n1 (stereo not drawn)	none
Cc1ccc(Cl)cc1NC(=S)N(C(C)C)C1CCN(C(C)C)CC1	none
CN1C(=O)/C(=C\c2ccc(-c3ccccc3C(=O)O)o2)C(=O)N(c2ccccc2)C1=S	MgrA-DNA mod 62
CC1=C/C(=N\S(=O)(=O)c2ccccc2)C=CC1=O	none
CC(=O)Nc1sccc1C(=O)O	none
c1cc2c(cc1CNc1ccc(N3CCCC3)cc1)OCO2	none
FC(F)(F)c1cc(-c2ccco2)nc(-n2cccn2)n1	none
Cc1ccc(N2C(=O)NC(=O)/C(=C\c3ccc(-c4ccccc4C(=O)O)o3)C2=O)cc1	none
COc1cccc(/C=N/NC(=O)C2CC23CCC3)c1O (stereo not drawn)	none
O=C1NC(=O)N(c2ccccc2)C(=O)/C1=C\c1ccc(C(=O)O)cc1	none
N/C(=N/c1nc2ccccc2o1)NC(=O)C(Cc1ccccc1)N1C(=O)c2ccccc2C1=O (stereo not drawn)	none
CC(=O)Nc1nc2c(s1)C(=O)CC(C)(C)C2	none
CC1=C(C)C(=O)N(CCC(=O)O)C1=O	none
O/N=C1/Cc2ccccc2OC1c1ccc(F)cc1 (stereo not drawn)	none
COc1ccc(C(=O)CSc2nnc(-c3ccco3)c(-c3ccco3)n2)cc1	MgrA-DNA mod 51
O=C1c2cccc3c(N4CCNCC4)ccc(c23)C(=O)N1c1ccc(Cl)cc1	MgrA-DNA mod 60
N#Cc1ccc(C=Nc2cc(Cl)c(N)cc2Cl)cc1	none
CCOc1ccc2nc3c(=O)[nH]c(=O)[nH]c3nc2c1	none
c1ccc(CCNc2ncnc3ccsc23)cc1	none
O=C1C=CC(=O)C(Sc2nnnn2-c2ccccc2)=C1	MgrA-DNA mod 75
Cc1ccc(S(=O)(=O)n2cccn2)cc1C	none
O=C(O)CN1C(=O)/C(=C\c2ccc(-c3ccc(I)cc3)o2)SC1=S	none
COc1ccc2nc(Cl)c(CN(C(=O)c3ccco3)C3CCCC3)cc2c1	none
COc1ccccc1N/C=C(\C#N)c1ccc(Cl)cc1	none
CN(C)c1ccc(C2CC(C)(N3CCCC3)Oc3cc4c(cc32)OCO4)cc1 (stereo not drawn)	none
O=C(O)CCN1C(=O)/C(=C/c2ccco2)SC1=S	MgrA-DNA mod 51
O=C(Nc1ccc2nc3c(=O)[nH]c(=O)[nH]c3nc2c1)C(F)(F)F	MgrA-DNA mod 57
CC(=O)c1ccc2c(c1)C1C=CCC1C(c1ccc(Cl)cc1Cl)N2 (stereo not drawn)	none
Cc1ccc(C)n1-c1sccc1C(=O)CC#N	none
CN(Cc1ccccc1)Cc1ccccc1O	none
CCN(CC)c1ccc(/C=C2\C(=O)NC(=S)N(c3ccccc3C)C2=O)c(OC)c1	none
CCn1c(SCC(=O)c2ccccc2)nnc1-c1ccco1	none
O=C(/C=C/Nc1ccccc1C(F)(F)F)c1ccco1	MgrA-DNA mod 93
O=C1NC(=S)N(c2ccccc2)C(=O)/C1=C\c1ccoc1	MgrA-DNA mod 76
Cc1ccc(C)n1-c1sccc1C(=O)O	MgrA-DNA mod 89
O=S(=O)(Oc1ccc(Cl)c(Cl)c1)c1ccc(-c2ccc(S(=O)(=O)Oc3ccc(Cl)c(Cl)c3)s2)s1	none
Cc1cc(C)c(C#N)c(SCC(=O)NCC2CCCCC2)n1	none
Clc1ccc(-c2nc(N3CCCCC3)c3ccccc3n2)cc1	none
CSc1sc(-c2ccon2)c(-c2ccccc2)c1C#N	none
CC(=Nc1cccc2ccccc12)c1sc2ccccc2c1O	none
O=C(CSCCc1ccccn1)Nc1ccc(Br)cc1F	none
O=C1c2ccc(S(=O)(=O)O)cc2-c2nc(-c3ccccc3)nc3ccc(Cl)c1c23	MgrA-DNA mod 81
COc1ccc(-c2cc(CC(C)C)nc(N)c2C#N)cc1	none
Cc1ccc(C)n1-c1cccc(N)c1	none
CCOc1ccc(C=C2C(=O)OC(c3ccccc3)OC2=O)cc1 (stereo not drawn)	none
C/C=N/N(C)c1cc(=O)n(C)c(=O)[nH]1	none
COc1ccc(-c2ccc(/C=c3\sc4nc5ccccc5n4c3=O)o2)c([N+](=O)[O-])c1	none
Cc1ccc(-c2ccc(/C=c3\sc4nc5ccccc5n4c3=O)o2)c(Br)c1	none
CC(C)Cc1nc2ccccc2n1CC(=O)N(c1ccccc1)C(C)C	none
O=C1c2cccc3c(N4CCCC4)ccc(c23)C(=O)N1c1ccccc1	none
CCc1ccc(-c2cc3c(=O)n(CC(=O)NC4CCCC(C)C4C)nc(C)n3n2)cc1 (stereo not drawn)	none
O=C1NC(=O)/C(=C/c2ccc(O)cc2)N1	none
CC1(C)CC(=O)C2=C(C1)OC(N)=C(C#N)C2c1ccccc1 (stereo not drawn)	none
CCCN1CC=C2C(C1)C(c1ccc(C(=O)OC)cc1)C(C#N)=C(N)C2(C#N)C#N (stereo not drawn)	none
O=C(/C=C/Nc1cccc(C(F)(F)F)c1)c1ccco1	none
Cc1ccc(S(=O)(=O)N=C2C=CC(=O)C=C2)cc1	MgrA-DNA mod 48
CC(C)(O)C1Cc2cc(/C=C/C(=O)O)c(O)cc2O1 (stereo not drawn)	none
CC(Sc1nc2c([nH]1)c(=O)n(C)c(=O)n2C)C(=O)O (stereo not drawn)	none
CC1(C)CC(=O)C2=C(C1)OC(c1cccs1)C(C#N)=C2N (stereo not drawn)	MgrA-DNA mod 99
Cc1ccc(C)n1CCC(=O)O	MgrA-DNA mod 103
c1ccc(CSc2nnnn2-c2ccccc2)cc1	none
CCN(CC)CCSc1nc2ccc(OC)cc2[nH]1	none
CCc1ccc(OCC(=O)N2CC(C)OC(C)C2)cc1 (stereo not drawn)	none
Cc1ccc(S(=O)(=O)N2Cc3ccccc3CC2C(=O)NCCC(C)C)cc1 (stereo not drawn)	none
CC(C(=O)O)N1C(=O)/C(=C/c2ccco2)SC1=S (stereo not drawn)	none
CSc1nnnn1-c1cccc2ccccc12	none
O=C(CSc1c2c(nc3cc(Cl)ccc13)CCCC2)NCCCN1CCCCCC1	none
CCC(=O)Nc1ccc(C(=O)CSc2ncc(C#N)c(N)n2)cc1OC	none
N#Cc1ccc(C=Nc2ccc(I)cc2)cc1	none
NC(CO)C(=O)N/N=C/c1ccc(O)c(O)c1O (stereo not drawn)	MgrA-DNA mod 62
CCN(CC)CCCC(C)Nc1c2ccc(Cl)cc2nc2ccc(OC)cc12 (stereo not drawn)	MgrA-DNA mod 60
O=C(O)c1cc2c3c(c1)C1C=CCC1C(c1ccc(F)cc1)N3CC1CC=CC21 (stereo not drawn)	none
Cc1ccc(C)n1-c1cccc(C(=O)O)c1	MgrA-DNA mod 103
CCSc1nnc(C2CCN(Cc3ccncc3)CC2)n1C	none
COC(=O)c1ccc([C@@H]2Nc3c(C)cccc3[C@@H]3C=CC[C@@H]32)cc1	none
